Screening results from PubChem BioAssay.
TDP1 cell CPT = qHTS for Inhibitors of human tyrosyl-DNA phosphodiesterase 1 (TDP1): qHTS in cells in presence of CPT; chicken DT40 Tdp1-/-;hTDP1 cells + 20 nM CPT, ATP luminescence, 48 h; Potency, µM (series often up to 46.2 µM), for the others: top-dose activity change, negative = growth inhibition, most hits filed as inhibitors; actives 12% (n = 420,000); AID 686979, 2013; note: potency is the fitted concentration of half-maximal effect; % is set by controls: 0 for no effect and ±100 for the full control effect; nearly all actives have a fitted effect of over 55% in size
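Cell growth measured by CellTiter-Glo luminescence after a minimum 48 h, 37 C compound exposure with 20 nM CPT in Tdp1-knockout DT40 cells stably expressing hTDP1, seeded 400/well; qHTS titration format.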
TDP1 cell noCPT = qHTS for Inhibitors of human tyrosyl-DNA phosphodiesterase 1 (TDP1): qHTS in cells in absence of CPT; DT40 Tdp1-/- hTDP1 cells, no CPT, ATP luminescence, 48 h; Potency, µM (titrated, usually from 46.2 µM), for inactives: at the top dose activity change, negative = growth inhibition, hits mostly inhibitors; actives 15% (n = 420,000); note: potency is the fitted concentration of half-maximal effect; % is set by controls: 0 for no effect and ±100 for the full control effect; nearly all actives have a fitted effect of over 55% in size
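Compound effects on proliferation are scored in DT40 Tdp1-/-;hTDP1 cells in the absence of CPT. ATP levels (CellTiter-Glo luminescence) are recorded after a ≥48 hr, 37 °C incubation.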
TDP1 inh = qHTS Assay for Inhibitors of Tyrosyl-DNA Phosphodiesterase (TDP1). Tyrosyl-DNA phosphodiesterase 1 (Homo sapiens), Q9NUW8. recombinant TDP1, AlphaScreen DNA substrate cleavage. actives 0.28% (n = 350,000). Potency, µM (doses to about 130 µM), for inactives: at the highest dose activity change, negative = inhibition, actives largely listed as inhibitors; note: potency is the fitted concentration of half-maximal effect; % is set by controls: 0 for no effect and ±100 for the full control effect; nearly all actives have a fitted effect of over 40% in size
Target sequence (Q9NUW8 whole entry, looked up): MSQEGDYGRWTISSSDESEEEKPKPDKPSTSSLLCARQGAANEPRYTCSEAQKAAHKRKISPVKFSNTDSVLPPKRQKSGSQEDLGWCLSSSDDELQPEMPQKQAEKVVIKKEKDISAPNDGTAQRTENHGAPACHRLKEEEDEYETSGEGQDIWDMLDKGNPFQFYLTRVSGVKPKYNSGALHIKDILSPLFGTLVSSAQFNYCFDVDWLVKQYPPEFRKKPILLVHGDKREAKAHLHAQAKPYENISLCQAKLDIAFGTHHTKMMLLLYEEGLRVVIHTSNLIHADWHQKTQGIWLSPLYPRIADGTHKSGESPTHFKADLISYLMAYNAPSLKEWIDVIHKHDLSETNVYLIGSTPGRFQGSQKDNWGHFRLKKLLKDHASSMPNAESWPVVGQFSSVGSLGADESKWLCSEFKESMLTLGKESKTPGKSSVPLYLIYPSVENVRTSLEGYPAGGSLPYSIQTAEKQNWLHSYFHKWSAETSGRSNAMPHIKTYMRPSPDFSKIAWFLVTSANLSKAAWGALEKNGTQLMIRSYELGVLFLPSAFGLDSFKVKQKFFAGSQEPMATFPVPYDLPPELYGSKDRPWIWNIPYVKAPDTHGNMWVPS
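Tdp1 1 nM final; 15 min RT w/ cpd; substrate 15 nM, 5 min; beads 10 ug/ml, 10 min; AlphaScreen read. Neg ctrl: no enzyme.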
miR-21 act = qHTS Assay for Modulators of miRNAs and/orActivators of miR-21 | HeLa miR-21 FLuc reporter, luciferase, 48 h | AID 2288, 2010 | Potency, µM (titrated, usually from 38.3 µM), for the others: at the highest dose activity change, positive = activation, hits mostly activators | 340,000 tested, under 10 active;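 note: % of control where 0% means no effect; miR-21 action dims this reporter so a rising signal means less miR-21 action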
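Luminescence from a firefly luciferase reporter carrying a miR-21 binding site downstream, stably expressed under a CMV promoter in HeLa cells that make miR-21 endogenously, reports miRNA modulation after 48 h compound exposure up to approximately 40uM final.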
uPA surface inh = qHTS for Inhibitors of Cell Surface uPA Generation. cell surface uPA generation assay, qHTS. Potency, µM (highest dose often 38.3 µM), inactives show at the top dose activity change, negative = inhibition, usual class: inhibitors. actives 0.31% (n = 330,000); active = well fitted inhibition curve with a large enough effect; inconclusive = small, poorly fitted or top-dose-only effect; inactive = no such curve, though single readings can be large or run the other way; tested in mouse RAW 264.7 cells; note: potency is the fitted concentration of half-maximal effect; % is set by controls: 0 for no effect and ±100 for the full control effect; nearly all actives have a fitted effect of over 55% in size
Active calls of the source: *; ? = inconclusive; nt = no result shown; [ ] = remark or other dose. In the library only some 16% were active in any assay of this set; here they are far more common. Unless noted, calls come from the whole dose curve; as a rule, active = well fitted curve in the direction sought with a large enough effect; inconclusive = small, poorly fitted or top-dose-only effect, or another doubt; inactive = no such curve, though single readings can be large; an effect the other way counts as inactive or inconclusive.

SMILES | TDP1 cell CPT | TDP1 cell noCPT | TDP1 inh | miR-21 act | uPA surface inh
COc1ccccc1NS(=O)(=O)c1cccc(NC(=O)Nc2cccc(Cl)c2)c1 | 20.6µM* | 20.6µM* | -1.8% | ? | -0.6%
CC1Cc2cc(/C=C3/SC(N4CCC(C(N)=O)CC4)=NC3=O)ccc2O1 (stereo not drawn) | 14.6µM* | 18.4µM* | nt | 3.0% | -7.6%
CC(Oc1ccc2c(-c3ccccc3)cc(=O)oc2c1)C(=O)N1CCC[C@@H]1C(N)=O (stereo partly drawn) | -4.1% | -3.1% | nt | -8.0% | 3.6%
COc1ccc(NC(=O)C(=O)NCC(c2ccc3c(c2)OCO3)N2CCN(C)CC2)cc1 (stereo not drawn) | ? | ? | 2.3% | -4.1% | nt
CCOc1ccc(NC(=O)CCSc2nc(-c3ccc4c(c3)OCO4)cc(C(F)(F)F)n2)cc1 | nt | nt | 4.2% | -12.8% | nt
O=C(N/N=C/C(Cl)=C/c1ccccc1)c1ccco1 | ? | ? | 0.0% | -58.2% | -6.1%
COc1cccc(N2CCN(C(=O)CCCn3c(=O)[nH]c4ccc(Br)cc4c3=O)CC2)c1 | 20.6µM* | 6.51µM* | 11.8% | ? | nt
Cc1noc(C)c1-c1ccc(C(=O)Nc2cccc(C(F)(F)F)c2)c2occc12 | 16.4µM* | 20.6µM* | nt | nt | nt
Clc1ccccc1CN1CCN(c2ncccn2)CC1 | -17.3% | -22.5% | nt | 3.1% | 3.4%
COCCNC(=O)C1(C)CCCN(CCOc2ccc(Cl)cc2)C1 (stereo not drawn) | ? | 14.6µM* | nt | nt | nt
N#CC1=C(N)N2C(=C(C#N)C1c1ccc(Br)cc1)Nc1ccccc12 (stereo not drawn) | 6.51µM* | 3.26µM* | 2.7% | 4.6% | -14.3%
CNc1cncc(-c2ccc(O)cc2)n1 | ? | -29.2% | nt | nt | nt
c1cc(N2CCCC2)ccc1C(c1nnnn1C1CCCCC1)N1CCOCC1 (stereo not drawn) | ? | ? | 10.8% | -23.7% | -0.2%
CCCN1CNc2c(c(=O)[nH]c(=S)n2CCc2ccc(Cl)cc2Cl)C1 | ? | 12.6µM* | 2.1% | nt | nt
COc1ccc(Nc2c3c(nc4nncn24)CCC3)cc1Cl | 18.4µM* | 20.6µM* | 4.7% | ? | nt
O=C(Nc1ccccc1Br)c1ccccc1-c1ccccc1 | 5.8µM* | 6.51µM* | -2.6% | 13.3% | -8.3%
CCCN1CNc2c(c(=O)[nH]c(=S)n2CCc2cccc(Cl)c2)C1 | ? | ? | -0.5% | nt | nt
Cc1ccccc1C(=O)N(C)Cc1ccccc1 | -8.7% | ? | 2.2% | 1.5% | nt
COc1cc(C(CCN2CCCC(C)C2)c2c(OC)cc(OC)c3c(C)cc(=O)oc23)cc(OC)c1OC (stereo not drawn) | nt | nt | 5.0% | nt | nt
C[C@@H]1CN(C2CCN(Cc3nc(CC4CC4)no3)CC2)C[C@H](C)O1 | 1.6% | -1.5% | 2.8% | -5.2% | 0.2%
Cc1ccc(CN2CCN(/N=C/C(Br)=C\c3ccccc3)CC2)cc1 | ? | 4.11µM* | 11.2% | 3.4% | 10.0%
CC(=O)C(C)=O | nt | nt | 12.3%[56.1 µM] | nt | nt
Cc1cc(C)n(-c2ccc(C(=O)Nc3ccc(S(=O)(=O)N(C)C)cc3)cc2)n1 | ? | 23.1µM* | 5.3% | ? | 1.0%
O=C(NCC(c1ccco1)N1CCc2ccccc2C1)c1ccc(Br)cc1 (stereo not drawn) | ? | 23.1µM* | -4.3%[0.505 µM] | nt | 0.8%
Cc1ccsc1C(=O)N1CCC1(C)C(=O)NS(=O)(=O)c1ccccc1C(F)(F)F (stereo not drawn) | 3.2% | 1.2% | nt | nt | nt
COc1cccc(CNC(=O)c2cc3c(c(-c4cccc(-c5cccc(C#N)c5)c4)n2)[C@H](CCO)N(S(=O)C(C)(C)C)C3)c1 (stereo partly drawn) | ? | 14.6µM* | nt | nt | nt
